Assay [1] can be described thus: NCI Yeast Anticancer Drug Screen. Data for the rad50 strain (AID 155).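 Also: 0% = growth of vehicle-only cultures of the same strain.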 To be noted: S. cerevisiae rad50 strain growth inhibition; at 50.0 µM; active compounds read high. Summed up:
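Inhibition values express reduced yeast growth in compound-treated cultures relative to vehicle-treated controls.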

Assay [2] can be described thus: NCI Yeast Anticancer Drug Screen. Data for the mec2-1 strain (AID 157). To be noted: S. cerevisiae mec2-1 strain, at 50.0 µM, active compounds read high. Summed up: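 Strain: mec2-1 (DNA repair/cell cycle alteration). Compound exposure, then growth measured; inhibition expressed relative to vehicle.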
A short description of assay [3]: NCI Yeast Anticancer Drug Screen. Data for the sgs1 mgt1 strain (AID 161).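 Also: 0% = growth of cultures given vehicle only.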 To be noted: S. cerevisiae sgs1 mgt1 strain, at 50.0 µM, active compounds read high. Summed up: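 Inhibition of yeast growth, normalised to vehicle-treated controls, is reported for a strain bearing genetic alterations in DNA damage repair.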
Assay [4] in a line: NCI Yeast Anticancer Drug Screen. Data for the cln2 rad14 strain (AID 165).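 Also: 0% = growth equal to vehicle treated cultures.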 To be noted: S. cerevisiae cln2 rad14 strain, at 50.0 µM, active compounds read high. Summed up:
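Compounds are applied to the cln2 rad14 yeast strain, and growth is then compared with that of vehicle-treated cultures to give inhibition.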

The nature of assay [5]: NCI Yeast Anticancer Drug Screen. Data for the bub3 strain (AID 167). To be noted: S. cerevisiae bub3 mutant strain, at 50.0 µM, active compounds read high. Summed up:
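Steps: expose the mutant yeast strain to compound; grow alongside vehicle-treated cultures; measure growth; express inhibition against the vehicle cultures.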

A short description of assay [6]: NCI Yeast Anticancer Drug Screen. Data for the mlh1 rad18 strain (AID 175). To be noted: S. cerevisiae mlh1 rad18 strain growth inhibition; at 50.0 µM; active compounds read high. Summed up:
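Read-out is yeast growth inhibition, calculated against vehicle-only controls. The compound was applied to a strain engineered with DNA damage repair alterations.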

This is part of a sample that, as a whole, favours compounds with a hit. Of some 79,000 tested, about 15% had one in any assay. Unmarked numbers belong to inactive results. Calls of active or inactive are those of the source. Rule as the data show it: active = growth inhibition above about 70%; inactive = the rest.

`C=C1CCC2C(C)(CO)C(O)CCC2(C)C1CCC1=CCOC1=O` (stereo not given): the growth inhibition was -22.4% in assay [1]; -17.6% in assay [2]; -3.2% in assay [3]; 3.35% in assay [4]; -4.4% in assay [5]; -8.05% in assay [6].

With `CC1(C)OCC2OC(n3cnc4c(N)nc(Cl)nc43)C(OS(C)(=O)=O)C2O1` (stereo not given), the growth inhibition in assay [1] was 3.75%; in assay [2], 16.9%; in assay [3], -13.2%; in assay [4] it was 8.7%; in assay [5], 4.15%; in assay [6] it was 30%.

As to `N#C/C(=C/c1cccs1)c1ccc(Cl)cc1`, the growth inhibition in assay [1] was -4.6%; in assay [2], -15.2%; in assay [3] it was -11.8%; in assay [4], -21.1%; in assay [5], -16.1%; in assay [6] it was 1.85%.

Regarding `CO/C(=N\N=C\c1ccccc1F)c1ccncc1`, the growth inhibition in assay [1] is -25.9%; in assay [2], -64.8%; in assay [3], -70.8%; in assay [4], 1.7%; in assay [5] it was -28.6%; in assay [6] it was -60.6%.

On to `[O-]C(=N/C(=N/[n+]1ccccc1)c1ccccc1)c1ccccc1`, for which the growth inhibition was 12.2% in assay [1]; 10.9% in assay [2]; 4.2% in assay [3]; -9% in assay [4]; -4.05% in assay [5]; 2% in assay [6].

For the compound `Nc1nc2c(c(=O)[nH]1)CN(c1ccc(S(N)(=O)=O)cc1)CN2`, the growth inhibition in assay [1] was 25.9%; in assay [2] it was -24.6%; in assay [3] it was 0.5%; in assay [4] it was -7.45%; in assay [5], -26.4%; in assay [6] it was -12.3%.

Regarding `CCCCN(CCCC)C1=Nc2ccccc2-n2c(nnc2C(=O)OCC)C1`, the growth inhibition is 24.4% in assay [1]; 44.5% in assay [2]; 22.9% in assay [3]; 15.2% in assay [4]; 52% in assay [5]; 50.4% in assay [6].

On to `CCOCCOC(=O)OCCOCC`, for which the growth inhibition in assay [1] is 10.3%; in assay [2], 1.9%; in assay [3], 22.4%; in assay [4], -4.3%; in assay [5] it was 12.1%; in assay [6], 28%.

Turning to `Cc1nc(Nc2ccccc2C)c2ccsc2n1`, the growth inhibition in assay [1] is 41.3%; in assay [2], 49.5%; in assay [3] it was 43.2%; in assay [4] it was 75% (active); in assay [5], 51.2%; in assay [6] it was 48%.

For `O=C(O)c1ccc2c(c1)S(=O)(=O)c1ccccc1C2=O`, the growth inhibition in assay [1] was 14.1%; in assay [2] it was 17.5%; in assay [3], -3.8%; in assay [4], 9.6%; in assay [5], 23.9%; in assay [6], 17.1%.

`NC(=S)N/N=C/c1cc([N+](=O)[O-])ccc1O`: the growth inhibition is 1.95% in assay [1]; -3.4% in assay [2]; 25.9% in assay [3]; 51% in assay [4]; 8.5% in assay [5]; -87.9% in assay [6].

In the case of `CC(=O)OCc1c(COC(C)=O)c(-c2ccc(Cl)c(Cl)c2)n2c1CCC2`, the growth inhibition in assay [1] was 14.8%; in assay [2], -17.1%; in assay [3], 3.2%; in assay [4] it was 16.7%; in assay [5], -21.3%; in assay [6], 13.2%.

In the case of `O=[N+]([O-])c1nccn1COCCI`, the growth inhibition in assay [1] is 7.25%; in assay [2], 15.4%; in assay [3], -0.2%; in assay [4], 3.3%; in assay [5] it was 7.75%; in assay [6] it was 52.3%.

For `CCOC(=O)c1cnc2ccccc2c1N=[N+]=[N-]`, the growth inhibition in assay [1] is -0.9%; in assay [2], 27.8%; in assay [3], 25.5%; in assay [4], -34%; in assay [5], 40.5%; in assay [6] it was 29.9%.

`CN1CCCC1`: the growth inhibition was 2.05% in assay [1]; 8.8% in assay [2]; -2.15% in assay [3]; 1.1% in assay [4]; 16.6% in assay [5]; -8.2% in assay [6].

`CCC1(C(=O)O)NC(=O)NC1=O` (stereo not given): the growth inhibition in assay [1] was -2.55%; in assay [2] it was -11.6%; in assay [3], -12.3%; in assay [4], -8.95%; in assay [5], 4.5%; in assay [6] it was -4.25%.

With `CCCCCCCCCCCCSC(=O)Nc1ccc(C(=O)OCC)cc1`, the growth inhibition in assay [1] was 24.9%; in assay [2] it was 3.3%; in assay [3], 12.7%; in assay [4], -39.2%; in assay [5] it was -2.55%; in assay [6], 20.9%.

Consider `Cc1cc(C(=O)C=[N+]=[N-])c(CN2C(=O)c3ccccc3C2=O)c(=O)n1C`, for which the growth inhibition is -0.8% in assay [1]; -9.55% in assay [2]; -3.4% in assay [3]; 5.95% in assay [4]; -13.5% in assay [5]; 1.4% in assay [6].

As for `C=C1CC23CC[C@H]4[C@@](C)(CCC[C@@]4(C)C(=O)OC4OC(CO)C(O)C(O)C4O)[C@@H]2CC[C@@]1(OC1OC(CO)C(O)C(O)C1OC1OC(CO)C(O)C(O)C1O)C3` (stereo not given in full), the growth inhibition in assay [1] was -6.6%; in assay [2], -38.5%; in assay [3] it was -38.1%; in assay [4], 25.4%; in assay [5], -39.4%; in assay [6] it was -16%.

Take `C=C(NC(C)=O)C(=O)O`: the growth inhibition in assay [1] is -4.65%; in assay [2], -7.4%; in assay [3] it was -11%; in assay [4], 4.5%; in assay [5], 10.9%; in assay [6], 4.15%.

(Values after PubChem BioAssay (NCI).)
